Compounds with a hit are over-represented: about 14% of the library has one in this group of screens.
NS1 inh: blocks influenza NS1 protein function; Potency, µM (series often up to 46.1 µM); 0.4% of 270,000 active; AID 2326; calls by dose curve; also: actives are rising curves; nearly all actives have a fitted effect of over 50% in size
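Read-out: OD600 growth recovery of NS1-expressing budding yeast. Cells grown overnight at 30C in -URA glucose medium, washed, resuspended and diluted 1:100 in 2% galactose assay medium, pH 6.0. Same strain lacking NS1 served as positive control.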
FBPA Giardia inh: inhibitors of Giardia lamblia fructose-1,6-bisphosphate aldolase; Potency, µM (doses to about 59.6 µM), most hits filed as inhibitors; purified Giardia FBPA; 0.71% of 290,000 active; also: nearly all actives have a fitted effect of over 55% in size
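40 nM FBPA preincubated 10 min at RT with compound (up to 57.5 uM final), then substrate plus GAPDH/TPI/NAD/arsenate coupling and diaphorase/resazurin added. Fluorescence read after 20 min at RT, 525/598 nm.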
Shiga inhibitor: blocks Shiga toxin action in Vero cells; Vero cells, Shiga toxin protein synthesis inhibition reporter; inhibition, % at 38.7 µM; 9.2% of 290,000 active; AID 2315; in the data active = inhibition mostly above about 28%, no sharp cut-off; inactive = mostly below about 43%
CHX counter: counter-screen hit for Shiga toxin inhibitors, cycloheximide. cell reporter, cycloheximide protein synthesis inhibition counterscreen. 12% of 300,000 active. max response, %. AID 2314; in the data active = max response mostly above about 13%, no sharp cut-off; inactive = mostly below about 14%; also: read at 38.3 µM for the half of the compounds with a filed dose
LmPK inhibitor: inhibitors of Leishmania mexicana pyruvate kinase | purified LmPK, Kinase-Glo ATP luminescence, 1 h | Potency, µM (top dose mostly 57.5 µM), usual class: inhibitors | 0.37% of 290,000 active | AID 1721 | Q27686
Target sequence (Q27686 whole entry, looked up): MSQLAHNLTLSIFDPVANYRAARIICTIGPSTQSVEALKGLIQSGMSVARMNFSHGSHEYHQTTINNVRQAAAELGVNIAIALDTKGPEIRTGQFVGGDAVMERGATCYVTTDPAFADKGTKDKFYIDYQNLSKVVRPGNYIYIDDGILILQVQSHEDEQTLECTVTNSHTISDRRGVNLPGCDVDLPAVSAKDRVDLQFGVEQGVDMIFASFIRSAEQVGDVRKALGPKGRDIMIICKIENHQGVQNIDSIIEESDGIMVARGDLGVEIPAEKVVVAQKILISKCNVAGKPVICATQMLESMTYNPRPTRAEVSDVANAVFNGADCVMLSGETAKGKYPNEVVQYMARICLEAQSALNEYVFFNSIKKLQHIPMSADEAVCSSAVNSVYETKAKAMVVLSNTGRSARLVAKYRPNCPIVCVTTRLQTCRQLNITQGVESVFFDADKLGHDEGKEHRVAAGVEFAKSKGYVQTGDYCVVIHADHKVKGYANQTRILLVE
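Pyruvate kinase activity monitored as ATP production (luciferase luminescence). Conditions: 0.1 nM enzyme, 0.5 mM PEP, 0.1 mM ADP, 1 h, RT; normalized against uninhibited and no-enzyme wells.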
Each line names hits and unclear results; the compound was inactive in the other large screens. Unless noted, calls follow the shape of the dose curve; as a rule, active = well fitted curve in the direction sought with a large enough effect; inconclusive = small, poorly fitted or top-dose-only effect, or another doubt; inactive = no such curve, though single readings can be large; an effect the other way counts as inactive or inconclusive.

O=C(Nc1ccc(N2CCCCC2)c(Cl)c1)c1cccnc1	Shiga inhibitor 96
COc1ccc(NC(=O)CN(C)C(=O)CCNS(=O)(=O)c2ccc(Br)cc2)cc1	none (no result: FBPA Giardia inh)
O=C(Nc1ccc2c(c1)OCO2)C1CCCN(S(=O)(=O)Cc2ccccc2)C1 (stereo not given)	none
COCC(=O)Nc1sc2c(c1C(=O)OC)CCC(C)C2 (stereo not given)	CHX counter 12
COc1ccc(-n2c(=O)c(C)nc3cnc(N(C)C)nc32)cc1	none (no result: NS1 inh, Shiga inhibitor, CHX counter, LmPK inhibitor)
CCOc1ccc(NC(=O)c2ccccc2OCC(=O)c2ccccc2)cc1	CHX counter 48
Cc1ccc(CN2CCN(CC(=O)N/N=C/c3ccccc3F)CC2)cc1	Shiga inhibitor 118, CHX counter 37
O=C(c1cccc(F)c1)N1CCC2(CC1)CCN(c1ccc(-c3ccccc3)cc1)CC2	none (no result: NS1 inh, Shiga inhibitor, CHX counter, LmPK inhibitor)
Cn1c(N=Nc2ccc(N3CCOCC3)cc2)[n+](C)c2ccccc21	Shiga inhibitor 94.2, CHX counter 47.8, LmPK inhibitor 11.2µM
COc1ccc([C@]23Cc4ccccc4C(O2)C2=C(CC(C)(C)CC2=O)O3)cc1	none
CC(C)(C)c1ccc(OCC(=O)Nc2ccncc2)c(Br)c1	Shiga inhibitor 99.9, CHX counter 31.2
CCc1ccc(-c2nc(CS(=O)CC(=O)NC3CCCCCC3)c(C)o2)cc1 (stereo not given)	NS1 inh inconclusive, CHX counter 14.4 (no result: FBPA Giardia inh)
CCN(Cc1ccccc1)C(=O)c1ccc(C(=O)N(CC)Cc2ccccc2)cc1	none
CO[C@H]1COC(=O)C/C=C\[C@@H](C)COC(=O)[C@H]2CCCN2C(=O)C/C=C\[C@H]1C	none (no result: NS1 inh, Shiga inhibitor, CHX counter, LmPK inhibitor)
O=C(c1cc2c(s1)CCCC2)N1CCN(C(=O)C2CCCO2)CC1 (stereo not given)	none
Cc1nc(SCCOc2ccc(F)cc2)c2ccccc2n1	Shiga inhibitor 79, CHX counter 25 (no result: NS1 inh)
Cc1cccc2sc(NNC(=O)c3cc(=O)c4ccccc4o3)nc12	Shiga inhibitor 30.8, CHX counter 12.5
O=c1[nH]c(CCl)nc2cc(-c3ccc(F)cc3)sc12	none
O=C(NC(=S)Nc1ccc2[nH]c(=O)[nH]c2c1)c1ccccc1F	none (no result: FBPA Giardia inh)
O=C(Nc1nc(=O)n(C(=O)C2CC2)s1)c1ccccc1	CHX counter 27
Cc1ccc(NS(=O)(=O)c2cc(NC(=O)c3cc4c(s3)CCCC4)ccc2C)c(C)c1	none
COCCCNC(=O)c1oc2ccc(S(=O)(=O)N3CCOCC3)cc2c1C	none
Clc1ccc(-c2nnc(-c3ccccc3)c(-c3ccccc3)n2)cc1	none
O=C(NNc1cc(Cl)ccc1Cl)C1CCC1	none
O=C(NC(=S)Nc1ccc(F)c([N+](=O)[O-])c1)c1ccccc1F	Shiga inhibitor 37, CHX counter 23 (no result: NS1 inh)
Cc1cc(C)c(S(=O)(=O)Cc2ccccc2)c(OC(C)C)n1	none
CC(=O)C1CCC2C3CC=C4CC(O)CC[C@@]4(C)C3CC[C@]12C (stereo not given in full)	none (no result: NS1 inh, Shiga inhibitor, CHX counter, LmPK inhibitor)
S=C(NCCc1ccccc1)Nc1ccc(Cl)cc1	CHX counter 52.7
Cc1ccc(S(=O)(=O)NC(=O)Nc2ncn[nH]2)cc1	none (no result: FBPA Giardia inh, Shiga inhibitor, CHX counter, LmPK inhibitor)
COc1ccc(C2=NN(C(=O)CCC(=O)O)C(c3ccccc3OC)C2)cc1 (stereo not given)	none
O=C(Nc1ccc(Cl)cc1)Nc1csc([N+](=O)[O-])c1	Shiga inhibitor 99.6, CHX counter 30.2
CN(C)C(=O)CCc1nc(-c2ccc(C(C)(C)C)cc2)no1	Shiga inhibitor 123, CHX counter 44
CN(CCCN1CCCCC1)C(=O)CCc1nnc(C2CCCCC2)o1	none
CC(C)(O)C#Cc1ccc(CN2CCCC(CNC(=O)c3ccco3)C2)cc1 (stereo not given)	none (no result: FBPA Giardia inh)
NC(=O)CSc1nnc2sc3ccccc3n12	none
COCc1nnc(NC(=O)c2cccc(NC(=O)c3ccccc3)c2)s1	none
N/C(=C\C(=O)c1cc(Cl)ccc1O)C(Cl)(Cl)Cl	CHX counter 13
C[C@H]1CN=C(Nc2ccccc2)N1CCC1CCCC1	none
Cc1cc(C(=O)Nc2ccc(S(=O)(=O)N3CCCC3)cc2)no1	none (no result: NS1 inh)
N#Cc1cc2ccccc2nc1N	none
Cc1cccc(Nc2nc(-c3ccc(O)cc3O)cs2)n1	Shiga inhibitor 109, CHX counter 38
C=CCNC(=S)NCc1ccccc1	none
O=C(N/N=C/c1ccccn1)c1cc(-c2ccc3ccccc3c2)n[nH]1	none
C/C(=N/OCC(=O)Nc1ccccc1)c1cccs1	Shiga inhibitor 60, CHX counter 27
Cc1ccc(C)c(Nc2ccc(C(=O)NCCc3ccccc3)cn2)c1	CHX counter 22
CC(=O)NCCC(=O)N1CCc2c([nH]c3ccccc23)C1c1cccc(C)c1 (stereo not given)	CHX counter 19
CCOC(=O)C1CCCN(C(=O)Cn2nc(C)c3c(C)n(-c4ccccc4)nc3c2=O)C1 (stereo not given)	none
Nc1c(C(=O)c2ccccc2)oc2ccc([N+](=O)[O-])cc12	Shiga inhibitor 41, CHX counter 26
COc1ccc(C2CC(c3cccs3)=NN2C(=O)CN2CCCCC2)cc1 (stereo not given)	Shiga inhibitor 26 (no result: NS1 inh)
Brc1ccccc1-n1nnc(-c2ccnc3ccccc23)n1	CHX counter 19
CO[C@H]1COC(=O)C/C=C\[C@H](C)[C@H](OC)COC(=O)[C@@H](C)COC(=O)C/C=C\[C@@H]1C	none (no result: NS1 inh, Shiga inhibitor, CHX counter, LmPK inhibitor)
COc1cccc(CNc2ccc(F)c([N+](=O)[O-])c2)c1O	Shiga inhibitor 47, CHX counter 30 (no result: NS1 inh)
NS(=O)(=O)c1ccc(Cl)cc1[N+](=O)[O-]	none
CCOc1ccccc1/C=C(\C#N)C(N)=O	none (no result: FBPA Giardia inh, Shiga inhibitor, CHX counter, LmPK inhibitor)
Cc1ccc(C2CCN(C(=O)Nc3ccccc3)C2)cc1 (stereo not given)	Shiga inhibitor 149.7, CHX counter 39.1
COC(=O)NNC(=O)c1ccc(Cl)cc1Cl	none
COc1ccccc1CNC(=O)C(=O)NCC1CCCO1 (stereo not given)	Shiga inhibitor 62, CHX counter 24
N/C(=N\NC(=O)c1ccc(Cl)cc1)c1cnccn1	FBPA Giardia inh inconclusive, Shiga inhibitor 48, CHX counter 33
Cc1ccccc1Cn1nnc(-c2ccc3c(c2)OCO3)n1	Shiga inhibitor 54, CHX counter 49
Cc1nnc(SCC(=O)N2CCC(C(N)=O)CC2)s1	none
CCCNCc1nnc(-c2ccccc2Cl)o1	none
COC(=O)[C@@H]1C[C@H]1[C@@H](NC(=O)c1cnccn1)c1ccccc1	none (no result: NS1 inh, Shiga inhibitor, CHX counter, LmPK inhibitor)
CCOc1ccc(NC(=O)c2ccccc2OC)cc1	CHX counter 40
COc1cccc(C(=O)Nc2cccc3ccccc23)c1OC	Shiga inhibitor 27.0, CHX counter 19.8
CSc1nnc(CNS(=O)(=O)c2ccc(Cl)cc2)n1C	none
CS(=O)(=O)Nc1cccc(-c2ccc3ncnc(NCCN4CCOCC4)c3c2)c1	none (no result: NS1 inh, Shiga inhibitor, CHX counter, LmPK inhibitor)

Source: PubChem BioAssay
